Laboratory results published in PubChem BioAssay (NCATS).
Inconclusive results are not listed. The source made the active and inactive calls. Calls come from the whole dose curve; as a rule, active = well fitted curve in the direction sought with a large enough effect; inconclusive = small, poorly fitted or top-dose-only effect, or another doubt; inactive = no such curve, though single readings can be large; an effect the other way counts as inactive or inconclusive.

Assays:
[1] = Quantitative High-Throughput drug screen in 47 multiple myeloma cell lines against the NCATS MIPE library collection: KMM1_JCRB cell viability assay (AID 1918960); settings: KMM1 myeloma viability, CellTiter-Glo ATP luminescence, 48 h; series mostly up to 45.8 µM; note: nearly all actives have a fitted effect of over 30% in size; note: potency is the fitted concentration of half-maximal effect
Summary of the method: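 Cell viability inhibition in this qHTS is measured via ATP content (CellTiter-Glo) after 48 h drug exposure at 37 °C. Wells hold 500 cells; DMSO-treated wells define 100% and medium-only wells 0%.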

[2] = Quantitative High-Throughput drug screen in 47 multiple myeloma cell lines against the NCATS MIPE library collection: KHM11_PLB cell viability assay (AID 1918962); settings: KHM11 myeloma cell viability, CellTiter-Glo ATP luminescence, 48 h; series mostly up to 45.8 µM; note: nearly all actives have a fitted effect of over 35% in size; note: potency is the fitted concentration of half-maximal effect
Summary of the method: (§1)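 Relative luminescence from CellTiter-Glo served as the viability signal, referenced to DMSO-treated (100%) and cell-free medium (0%) controls. Treatment lasted 48 hours at 37C with 500 cells per well.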

[3] = Quantitative High-Throughput drug screen in 47 multiple myeloma cell lines against the NCATS MIPE library collection: JIM3_ECACC cell viability assay (AID 1918963; note: nearly all actives have a fitted effect of over 35% in size; note: potency is the fitted concentration of half-maximal effect); settings: JIM3 myeloma viability, CellTiter-Glo ATP, 48 h; series mostly up to 45.8 µM
Summary of the method: as §1

[4] = Quantitative High-Throughput drug screen in 47 multiple myeloma cell lines against the NCATS MIPE library collection: Karpas25_ECACC cell viability assay (AID 1918968; note: nearly all actives have a fitted effect of over 35% in size; note: potency is the fitted concentration of half-maximal effect); settings: Karpas25 myeloma viability, CellTiter-Glo ATP, 48 h; series mostly up to 45.8 µM
Summary of the method: (§2)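 Luminescent ATP measurement with CellTiter-Glo gives viability, scaled between DMSO-only wells (100%) and media-only wells (0%). Cells, 500 per well, faced library compounds for 48 hours at 37C.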

[5] = Quantitative High-Throughput drug screen in 47 multiple myeloma cell lines against the NCATS MIPE library collection: KMS12BM_JCRB cell viability assay (AID 1918971); settings: KMS12BM myeloma viability, CellTiter-Glo ATP, 48 h; series mostly up to 45.8 µM; note: nearly all actives have a fitted effect of over 35% in size; note: potency is the fitted concentration of half-maximal effect
Summary of the method: as §1

[6] = Quantitative High-Throughput drug screen in 47 multiple myeloma cell lines against the NCATS MIPE library collection: KMS12PE_JCRB cell viability assay (AID 1918972); settings: KMS12PE myeloma viability, CellTiter-Glo ATP, 48 h; series mostly up to 45.8 µM; note: nearly all actives have a fitted effect of over 30% in size; note: potency is the fitted concentration of half-maximal effect
Summary of the method: as §1

[7] = Quantitative High-Throughput drug screen in 47 multiple myeloma cell lines against the NCATS MIPE library collection: KMS26_JCRB cell viability assay (AID 1918975); settings: KMS26 myeloma cells viability, CellTiter-Glo ATP, 48 h; series mostly up to 45.8 µM; note: nearly all actives have a fitted effect of over 45% in size; note: potency is the fitted concentration of half-maximal effect
Summary of the method: as §1

[8] = Quantitative High-Throughput drug screen in 47 multiple myeloma cell lines against the NCATS MIPE library collection: MOLP8_DSMZ cell viability assay (AID 1918977); settings: MOLP8 myeloma viability, CellTiter-Glo ATP luminescence, 48 h; series mostly up to 45.8 µM; note: nearly all actives have a fitted effect of over 45% in size
Summary of the method: (§3)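 Readout: median RLU from CellTiter-Glo after 5 min at room temperature. Preceding step was 48 h drug treatment of 500 cells/well at 37 °C, 5% CO2, with DMSO-only and media-only control wells.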

[9] = Quantitative High-Throughput drug screen in 47 multiple myeloma cell lines against the NCATS MIPE library collection: NCIH929_DSMZ cell viability assay (AID 1918978); settings: NCI-H929 myeloma viability, CellTiter-Glo ATP, 48 h; series mostly up to 45.8 µM; note: nearly all actives have a fitted effect of over 35% in size; note: potency is the fitted concentration of half-maximal effect
Summary of the method: as §3

[10] = Quantitative High-Throughput drug screen in 47 multiple myeloma cell lines against the NCATS MIPE library collection: OCIMY1_PLB cell viability assay (AID 1918979); settings: OCI-MY1 myeloma viability, CellTiter-Glo ATP, 48 h; series mostly up to 45.8 µM; note: nearly all actives have a fitted effect of over 35% in size
Summary of the method: as §3

[11] = Quantitative High-Throughput drug screen in 47 multiple myeloma cell lines against the NCATS MIPE library collection: MM1R_ATCC cell viability assay (AID 1918981); settings: MM1R multiple myeloma cells, CellTiter-Glo viability, 48 h; series mostly up to 45.8 µM; note: nearly all actives have a fitted effect of over 35% in size; note: potency is the fitted concentration of half-maximal effect
Summary of the method: as §3

[12] = Quantitative High-Throughput drug screen in 47 multiple myeloma cell lines against the NCATS MIPE library collection: JIM1_ECACC cell viability assay (AID 1918964); settings: JIM1 myeloma viability, CellTiter-Glo ATP luminescence, 48 h; series mostly up to 45.8 µM
Summary of the method: as §2

[13] = Quantitative High-Throughput drug screen in 47 multiple myeloma cell lines against the NCATS MIPE library collection: INA6_PLB cell viability assay (AID 1918965; note: nearly all actives have a fitted effect of over 55% in size; note: potency is the fitted concentration of half-maximal effect); settings: INA6 myeloma viability, CellTiter-Glo ATP luminescence, 48 h; series mostly up to 45.8 µM
Summary of the method: as §1

[14] = Quantitative High-Throughput drug screen in 47 multiple myeloma cell lines against the NCATS MIPE library collection: KMS20_JCRB cell viability assay (AID 1918973); settings: CellTiter-Glo ATP, 48 h; series mostly up to 45.8 µM; note: nearly all actives have a fitted effect of over 45% in size; note: potency is the fitted concentration of half-maximal effect
Summary of the method: as §2

[15] = Quantitative High-Throughput drug screen in 47 multiple myeloma cell lines against the NCATS MIPE library collection: MM1S_ATCC cell viability assay (AID 1918980); settings: MM1S myeloma viability, CellTiter-Glo ATP luminescence, 48 h; series mostly up to 45.8 µM; note: nearly all actives have a fitted effect of over 45% in size; note: potency is the fitted concentration of half-maximal effect
Summary of the method: as §3

[16] = Quantitative High-Throughput drug screen in 47 multiple myeloma cell lines against the NCATS MIPE library collection: JJN3_DSMZ cell viability assay (AID 1918966; note: nearly all actives have a fitted effect of over 50% in size; note: potency is the fitted concentration of half-maximal effect); settings: JJN3 myeloma cells viability, CellTiter-Glo ATP, 48 h; series mostly up to 45.8 µM
Summary of the method: as §2

[17] = Quantitative High-Throughput drug screen in 47 multiple myeloma cell lines against the NCATS MIPE library collection: KMS27_JCRB cell viability assay (AID 1918970); settings: KMS27 myeloma cells, CellTiter-Glo ATP viability, 48 h; series mostly up to 45.8 µM; note: nearly all actives have a fitted effect of over 30% in size; note: potency is the fitted concentration of half-maximal effect
Summary of the method: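 Luminescent ATP read-out (CellTiter-Glo, 5 min at room temperature) after 48 h compound exposure of 500 KMS27_JCRB cells per well; DMSO wells define full viability and media-only wells zero.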

[18] = Quantitative High-Throughput drug screen in 47 multiple myeloma cell lines against the NCATS MIPE library collection: KMS21BM_JCRB cell viability assay (AID 1918974); settings: ATP luminescence, 48 h; series mostly up to 45.8 µM; note: potency is the fitted concentration of half-maximal effect
Summary of the method: as §2

[19] = Quantitative High-Throughput drug screen in 47 multiple myeloma cell lines against the NCATS MIPE library collection: Karpas417_ECACC cell viability assay (AID 1918961); settings: Karpas417 myeloma viability, CellTiter-Glo ATP luminescence, 48 h; series mostly up to 45.8 µM; note: potency is the fitted concentration of half-maximal effect
Summary of the method: as §1

[20] = Quantitative High-Throughput drug screen in 47 multiple myeloma cell lines against the NCATS MIPE library collection: MMM1_PLB cell viability assay (AID 1918976); settings: MMM1 myeloma cells viability, CellTiter-Glo, 48 h
Summary of the method: as §3

Measured: Potency

CN1C(=O)COc2c(C(=O)NC3CN4CCC3CC4)cc(Cl)cc21 (stereo not drawn)
inactive: [1] | [2] | [3] | [4] | [5] | [6] | [7] | [8] | [9] | [10] | [11]

CC(C)c1cccc(C(C)C)c1O
inactive: [1] | [3] | [12] | [13] | [4] | [14] | [8] | [9] | [10] | [11]
active: [15] 8.33 µM

C[C@]12CC[C@@H]3c4ccc(OC(=O)N(CCCl)CCCl)cc4CC[C@H]3[C@@H]1CC[C@@H]2OP(=O)(O)O
inactive: [1] | [3] | [12] | [16] | [4] | [17] | [5] | [18] | [8] | [9] | [10]

C[C@](O)(CS(=O)(=O)c1ccc(F)cc1)C(=O)Nc1ccc(C#N)c(C(F)(F)F)c1
active: [1] 8.33 µM | [19] 0.935 µM | [2] 0.833 µM | [3] 2.35 µM | [13] 1.18 µM | [16] 4.69 µM | [4] 0.418 µM | [5] 26.4 µM | [14] 0.833 µM | [18] 6.62 µM | [7] 4.69 µM | [9] 0.296 µM | [15] 0.372 µM | [11] 2.35 µM
inactive: [17]

C[C@]12CC[C@H]3[C@@H](CC[C@@]45O[C@H]4C(O)=C(C#N)C[C@]35C)[C@H]1CC[C@H]2O
active: [16] 18.7 µM | [15] 1.48 µM
inactive: [1] | [19] | [3] | [12] | [4] | [5] | [14] | [9] | [10]

O=P1(N(CCCl)CCCl)NCCCO1 (stereo not drawn)
inactive: [19] | [2] | [10] | [15]
active: [17] 20.9 µM | [6] 8.33 µM | [18] 14.8 µM | [20] 2.35 µM | [9] 8.33 µM

CN1C(=O)CCS(=O)(=O)C1c1ccc(Cl)cc1 (stereo not drawn)
active: [9] 20.9 µM | [15] 18.7 µM
not listed: [2] | [4] | [10] | [18] | [19] | [20]
inactive: all other assays above

CCC1(c2ccc(N)cc2)CCC(=O)NC1=O (stereo not drawn)
active: [20] 0.743 µM
not listed: [2] | [5] | [12] | [14] | [16] | [18] | [19]
inactive: all other assays above

CC(C)C[C@H](CN)CC(=O)O
active: [5] 9.35 µM | [20] 11.8 µM
not listed: [14] | [15] | [16] | [18]
inactive: all other assays above

O=C(O)CCCc1ccc(N(CCCl)CCCl)cc1
active: [13] 18.7 µM | [11] 23.5 µM
inactive: [1] | [3] | [6] | [18] | [10]

C[C@]12CCC(=O)C=C1CC[C@@H]1[C@H]3CC[C@](C)(O)[C@@]3(C)CC[C@@H]12
active: [1] 10.8 µM | [5] 34 µM | [6] 15.2 µM | [15] 38.2 µM
inactive: [3] | [12] | [9] | [10]

CC(NC(C)(C)C)C(=O)c1cccc(Cl)c1 (stereo not drawn)
active: [4] 3.72 µM
inactive: [3] | [13] | [16] | [17] | [6] | [7] | [9] | [10]

COc1cc(OC)c(OC)cc1C=O
active: [17] 0.0047 µM
not listed: [2] | [5] | [8] | [15] | [16] | [19] | [20]
inactive: all other assays above
